A short description of assay [1]: A CellTox Green Cytotoxicity Assay to monitor cytotoxicity in HEK293 cells - 32 hour (AID 1224881). Further: nearly all actives have a fitted effect of over 40% in size. Further: potency means the concentration at half of the fitted maximal effect. The method in brief:
(§1)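 Each value comes from one timepoint of a single continuous run in which HEK293 cells with CellTox Green were exposed to compound for up to 40 h at 37 C, dye fluorescence rising with cell death.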

The nature of assay [2]: A CellTox Green Cytotoxicity Assay to monitor cytotoxicity in HepG2 cells - 32 hour (AID 1224883). Further: nearly all actives have a fitted effect of over 50% in size. Further: potency means the concentration at half of the fitted maximal effect. The method in brief:
(§2)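 Continuous culture of HepG2 cells with a membrane-impermeant DNA dye; rising fluorescence marks dead cells. Compound exposure lasted up to 40 h at 37 C, with reads every 8 h from 0 h.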

Assay [3] in a line: A CellTox Green Cytotoxicity Assay to monitor cytotoxicity in HEK293 cells - 8 hour (AID 1224884). Further: nearly all actives have a fitted effect of over 35% in size. Further: potency means the concentration at half of the fitted maximal effect. In a few lines:
as §1

A short description of assay [4]: qHTS RealTime-Glo MT Cell Viability Assay in HepG2 cells - 16 hour (AID 1224885). Further: nearly all actives have a fitted effect of over 50% in size. Further: potency means the concentration at half of the fitted maximal effect. In a few lines: (§3)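 Compound treatment began 5 h after plating HepG2 cells (600/well) with NanoLuc luciferase and prosubstrate. Plates stayed at 37 C for 40 h; luminescence was captured at six time points, 0 h through 40 h.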
(qHTS replaces the single test concentration by a dilution series.)

The nature of assay [5]: qHTS RealTime-Glo MT Cell Viability Assay in HEK293 cells - 8 hour (AID 1224887). Further: nearly all actives have a fitted effect of over 50% in size. Further: potency means the concentration at half of the fitted maximal effect. The method in brief:
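qHTS format; HEK293 cells with NanoLuc/prosubstrate reagent, 37 C/5% CO2 for 5 h pre-dosing; compounds 23 nL in DMSO; luminescence at each time point reflects viable cells.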

Assay [6] can be described thus: A CellTox Green Cytotoxicity Assay to monitor cytotoxicity in HEK293 cells - 16 hour (AID 1224888). Further: nearly all actives have a fitted effect of over 35% in size. Further: potency means the concentration at half of the fitted maximal effect. The method in brief:
as §1

A short description of assay [7]: qHTS RealTime-Glo MT Cell Viability Assay in HepG2 cells - 0 hour (AID 1224889). Further: nearly all actives have a fitted effect of over 50% in size. The method in brief:
as §3

Assay [8] in a line: A CellTox Green Cytotoxicity Assay to monitor cytotoxicity in HepG2 cells - 8 hour (AID 1224890). Further: nearly all actives have a fitted effect of over 45% in size. Further: potency means the concentration at half of the fitted maximal effect. In a few lines: as §2
Assay [9] can be described thus: qHTS assay to identify small molecule antagonists of the estrogen receptor alpha (ER-alpha) signaling pathway using the BG1 cell line in the presence of 0.1 nM 17-beta-estradiol - cell viability counter screen (AID 1259241). Further: nearly all actives have a fitted effect of over 40% in size. Further: potency means the concentration at half of the fitted maximal effect. The method in brief:
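Live-cell protease activity (CellTiter-Fluor fluorescence, 30 min) was read in the same wells after VM7Luc4E2 cells had been exposed to compounds with 0.1 nM 17beta-estradiol for 22 hr at 37C.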

The nature of assay [10]: qHTS assay to identify small molecule antagonists of the androgen receptor (AR) signaling pathway using the MDA cell line in the presence of 0.5 nM R1881 - cell viability counter screen (AID 1259242). Further: nearly all actives have a fitted effect of over 45% in size. Further: potency means the concentration at half of the fitted maximal effect. In a few lines:
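Fluorescence from CellTiter-Fluor, which reports protease activity of live cells, was read 30 min after reagent addition to MDA-kb2 cells that had been incubated 16 hr with compound and 0.5 nM R1881.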

Assay [11] addresses Estrogen receptor (Homo sapiens) (UniProt P03372). The assay is described as follows: qHTS assay to identify small molecule antagonists of the estrogen receptor alpha (ER-alpha) signaling pathway using the BG1 cell line in the presence of 0.1 nM 17-beta-estradiol (AID 1259244). Further: nearly all actives have a fitted effect of over 50% in size. Further: potency means the concentration at half of the fitted maximal effect. In a few lines: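 Quantitative high-throughput screen in VM7Luc4E2 cells: compound plus 0.1 nM E2 (final), 22 h, 37C, 5% CO2; ONE-Glo added, 30 min room temperature, luminescence measured.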

Assay [12] is described as follows: qHTS assay to identify small molecule phospholipidosis (PLD) inducers (AID 1259344; active means well fitted curve in the direction sought with a large enough effect; an effect the other way counts as inactive or inconclusive). In a few lines: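 HepG2 cells grown on collagen I take up LipidTOX Red while exposed to compound for 24 h; after fixation they are imaged at 20x and pit metrics are extracted.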
Assay [13] is described as follows: qHTS assay to identify small molecule agonists of the sonic hedgehog signaling (Shh) pathway - cell viability counter screen (AID 1259366). Further: nearly all actives have a fitted effect of over 50% in size. The method in brief:
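CellTiter-Fluor fluorescence read-out, 1 hr at 37C, added after 23hr compound exposure. Cells: 3T3 Gli1-Luc, an NIH/3T3 clone with stably integrated Gli1-Luc reporter, plated 4hr before compound.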

Assay [14] is described as follows: qHTS assay to identify small molecule antagonists of the sonic hedgehog signaling (Shh) pathway - cell viability counter screen (AID 1259367). Further: nearly all actives have a fitted effect of over 55% in size. Further: potency means the concentration at half of the fitted maximal effect. In a few lines: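 After a 4 hr settling period, 3T3 Gli1-Luc cells were treated with DMSO-dissolved chemicals and conditioned medium, kept 24 hr at 37C in 5% CO2, and assayed for viability by CellTiter-Fluor fluorescence following 1 hr reagent incubation.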

Assay [15] in a line: qHTS assay to identify small molecule agonists of the sonic hedgehog signaling (Shh) pathway (AID 1259368; calls by dose curve;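 further: NIH/3T3-derived 3T3Gli1-Luc cells carrying a stable Gli1-driven firefly luciferase reporter; series mostly up to about 92 µM; nearly all actives have a fitted effect of over 15% in size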). The method in brief: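 Luminescent signal was taken as a measure of Gli1-controlled luciferase expression in stably transfected NIH/3T3-derived cells that had been treated for 24 hr with compounds delivered in DMSO.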
The nature of assay [16]: qHTS RealTime-Glo MT Cell Viability Assay in HEK293 cells - 24 hour (AID 1224886). Further: nearly all actives have a fitted effect of over 50% in size. Further: potency means the concentration at half of the fitted maximal effect. In a few lines:
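Quantitative high-throughput screen of the Tox21 10K library in HEK293: cells and RealTime-Glo reagents plated together, compound added at 5 h, luminescence monitored through 40 h at 37 C.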

Assay [17] can be described thus: qHTS assay to identify small molecule HDAC inhibitors (AID 1259364). Further: nearly all actives have a fitted effect of over 45% in size. Further: potency means the concentration at half of the fitted maximal effect. The method in brief: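 Endogenous HDAC class I/II activity was measured in wild-type HCT-116 cells by HDAC-Glo luminescence after 2 h compound treatment.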
The nature of assay [18]: qHTS assay to identify small molecule HDAC inhibitors - cell viability counter screen (AID 1259365). Further: nearly all actives have a fitted effect of over 50% in size. Further: potency means the concentration at half of the fitted maximal effect. The method in brief:
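HCT-116 (wild type), 1,500 cells/well, overnight 37C/5% CO2; compound in DMSO 2hr; CellTiter-Glo 30min RT; luminescence read.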

Assay [19] in a line: A CellTox Green Cytotoxicity Assay to monitor cytotoxicity in HepG2 cells - 0 hour (AID 1224882). Further: nearly all actives have a fitted effect of over 35% in size. In a few lines: as §2
The target of assay [20] is Androgen receptor (Homo sapiens) (UniProt P10275). As to the kind of experiment: qHTS assay to identify small molecule antagonists of the androgen receptor (AR) signaling pathway using the MDA cell line in the presence of 0.5 nM R1881 (AID 1259243). Further: nearly all actives have a fitted effect of over 50% in size. Further: potency means the concentration at half of the fitted maximal effect. The method in brief: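 Inhibition of R1881 (0.5 nM final) induced reporter signal was measured in human MDA-kb2 cells; note the MMTV promoter also responds to GR. Exposure lasted 16 hr at 37C.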
Androgen receptor (Homo sapiens), sequence (P10275 whole entry, looked up): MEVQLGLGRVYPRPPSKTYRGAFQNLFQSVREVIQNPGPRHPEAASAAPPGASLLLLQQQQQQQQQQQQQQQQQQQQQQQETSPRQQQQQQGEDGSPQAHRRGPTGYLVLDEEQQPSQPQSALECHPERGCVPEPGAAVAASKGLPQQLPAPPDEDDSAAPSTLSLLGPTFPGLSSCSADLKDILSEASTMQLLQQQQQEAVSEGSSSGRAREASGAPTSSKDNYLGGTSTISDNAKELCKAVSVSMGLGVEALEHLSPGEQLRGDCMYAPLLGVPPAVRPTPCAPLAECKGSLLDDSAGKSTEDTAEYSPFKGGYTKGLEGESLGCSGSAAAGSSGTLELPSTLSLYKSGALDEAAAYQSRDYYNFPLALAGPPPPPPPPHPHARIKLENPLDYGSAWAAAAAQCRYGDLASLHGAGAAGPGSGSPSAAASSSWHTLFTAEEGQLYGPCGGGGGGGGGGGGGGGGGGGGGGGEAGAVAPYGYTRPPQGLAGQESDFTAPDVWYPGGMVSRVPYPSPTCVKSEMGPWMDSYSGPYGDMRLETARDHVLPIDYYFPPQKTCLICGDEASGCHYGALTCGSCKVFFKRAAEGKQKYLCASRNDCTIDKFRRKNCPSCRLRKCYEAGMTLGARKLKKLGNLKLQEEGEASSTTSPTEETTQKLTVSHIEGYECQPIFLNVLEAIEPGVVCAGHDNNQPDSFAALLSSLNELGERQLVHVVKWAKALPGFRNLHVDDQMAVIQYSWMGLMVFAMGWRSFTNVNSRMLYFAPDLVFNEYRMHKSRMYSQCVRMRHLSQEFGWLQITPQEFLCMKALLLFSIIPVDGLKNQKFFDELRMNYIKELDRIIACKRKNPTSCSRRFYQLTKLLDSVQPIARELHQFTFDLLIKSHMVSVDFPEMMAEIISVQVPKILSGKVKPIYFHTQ

A number with no mark means an inactive call. Results filed as inconclusive are left out. Active and inactive are the calls of the source. Unless noted, the call rests on the fitted dose curve; in most records, active means well fitted curve in the direction sought with a large enough effect in the repeat runs; inconclusive means weak or mixed curves; inactive means no such curve, though single readings can be large; an effect the other way counts as inactive or inconclusive.
On the % scale 0 is the no-effect control and ±100 the full control effect.

Estrogen receptor (Homo sapiens), sequence (P03372 whole entry, looked up): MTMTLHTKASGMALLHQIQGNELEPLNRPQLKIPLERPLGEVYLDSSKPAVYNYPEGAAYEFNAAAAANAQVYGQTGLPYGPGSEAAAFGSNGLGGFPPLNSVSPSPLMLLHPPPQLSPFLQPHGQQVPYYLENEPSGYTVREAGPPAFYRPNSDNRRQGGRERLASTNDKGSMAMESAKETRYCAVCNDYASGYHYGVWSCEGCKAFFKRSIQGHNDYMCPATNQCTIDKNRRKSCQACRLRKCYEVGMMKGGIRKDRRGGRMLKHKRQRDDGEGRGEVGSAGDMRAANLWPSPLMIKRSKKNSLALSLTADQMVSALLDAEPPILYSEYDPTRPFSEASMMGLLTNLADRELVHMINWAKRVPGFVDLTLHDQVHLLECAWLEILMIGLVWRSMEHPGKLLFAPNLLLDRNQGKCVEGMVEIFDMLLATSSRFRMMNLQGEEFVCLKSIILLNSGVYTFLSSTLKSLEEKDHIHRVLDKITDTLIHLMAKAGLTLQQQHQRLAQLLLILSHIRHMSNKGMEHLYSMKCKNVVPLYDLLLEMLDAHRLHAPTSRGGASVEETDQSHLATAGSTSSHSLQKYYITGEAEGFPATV

Consider `COc1c2c(cc3c1OCO3)CCN(C)C2`, for which the Potency entry in [1], in assay [2], in [3], in assay [4], in assay [5] and in assay [6] was “inactive” throughout. The Potency entry in [7], in assay [8], in assay [9], in assay [10], in [11] and in assay [13] was “inactive” each time. Further, the Potency result in assay [14] and in assay [15] was “inactive” each time. Moreover, the compound was classed as inactive in [12].

Regarding `CC(O)C(=O)[O][Hg][c]1ccccc1` (stereo not given), the Potency in assay [1] was 3.09 µM (active); in [2], 2.19 µM (active); in assay [4] it was 2.19 µM (active); in [16], 0.977 µM (active); in [5], 1.55 µM (active); in assay [6], 24.5 µM (active). In addition, the Potency was 2.75 µM (active) in assay [8]; 12.2 µM (active) in [9]; 6.11 µM (active) in assay [10]; 8.63 µM (active) in assay [11]; 4.33 µM (active) in assay [17]; 4.33 µM (active) in [18]. In addition, the Potency in [14] is 1.22 µM (active). Moreover, the Potency entry in assay [7] and in assay [15] was “inactive” each time.

Turning to `NC1CCC(CC2CCC(N)CC2)CC1` (stereo not given), the Potency entry in [1], in assay [2], in [3], in assay [4], in [5] and in [6] was “inactive” throughout. Also, the Potency entry in [7], in assay [8], in [11], in assay [17], in [18] and in [15] was “inactive” in each case.

Regarding `Oc1ccc([C@H]2CNCc3c2ccc(O)c3O)cc1O`, the Potency in [2], in [3] and in [8] was 26.8 µM (active) in each case. Besides, the Potency result in [16], in [7], in [10], in assay [11], in assay [17] and in assay [18] was “inactive” throughout. Besides, the Potency entry in assay [14] and in assay [15] was “inactive” each time. In addition, the PLD induction in assay [12] was -2.7% [at 7.66 µM].

Turning to `O=S1(=O)OCC2C(CO1)C1(Cl)C(Cl)=C(Cl)C2(Cl)C1(Cl)Cl` (stereo not given), the Potency result in assay [19], in [3], in [7], in [8], in assay [9] and in assay [17] was “inactive” in each case. Moreover, the Potency entry in assay [18], in assay [14] and in assay [15] was “inactive” throughout. The Potency in assay [16] is 19.5 µM (active); in [11] it was 54.5 µM (active).

`O=[N+]([O-])C(Br)Br`: the Potency result in assay [19], in [3], in [4], in [7], in assay [8] and in [9] was “inactive” each time. Also, the Potency result in [10], in assay [20], in assay [17], in [18], in assay [13] and in assay [14] was “inactive” in each case. In addition, the Potency entry in assay [15] was “inactive”. For the same compound, the Potency in assay [16] was 55 µM (active).

As for `CN1C(=O)[C@@H](NC(=O)c2cc3ccccc3[nH]2)N=C(c2ccccc2)c2ccccc21`, the Potency result in assay [1], in [2], in [3], in [16], in [5] and in assay [6] was “inactive” throughout. The Potency result in assay [7], in [8], in assay [9], in [10], in assay [18] and in [13] was “inactive” in each case. In addition, the Potency entry in [14] and in assay [15] was “inactive” in each case. For the same compound, in assay [12], the call was inactive.

`CC(=O)C(Cl)C(=O)N(C)C` (stereo not given): the Potency result in assay [2], in assay [3], in [4], in assay [16], in assay [5] and in [6] was “inactive” throughout. Further, the Potency result in [7], in assay [8], in assay [9], in assay [10], in [11] and in assay [17] was “inactive” each time. In addition, the Potency entry in assay [18], in assay [13], in assay [14] and in assay [15] was “inactive” in each case.

Regarding `N#Cc1c2ccccc2cc2ccccc12`, the Potency entry in assay [1], in assay [2], in assay [3], in assay [4], in assay [5] and in assay [6] was “inactive” each time. For the same compound, the Potency entry in assay [7], in assay [8], in assay [9], in assay [10], in [11] and in assay [17] was “inactive” in each case. Besides, the Potency entry in assay [18] and in assay [15] was “inactive” in each case. In addition, the Potency in [20] was 10.8 µM (active).

For the origin of these results see PubChem BioAssay (Tox21).
